Results filed as inconclusive are left out. The source made the active and inactive calls. Calls follow the shape of the dose curve; as a rule, active = well fitted inhibition curve with a large enough effect in the repeat runs; inconclusive = weak or mixed curves; inactive = flat fitted curve, though single readings scatter.

Tested on in one assay: not listed separately
Description: qHTS Assay for Lipid Storage Modulators (AID 1519). Conditions: Drosophila S3 cells, BODIPY lipid droplet/cell ratio, laser cytometry; measured here: lipid channel max response; cells loaded with oleic acid. The essentials:
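Cells seeded at 5,000 per well were treated with compounds over a concentration series and loaded with oleic acid (400 uM, as added). Lipid droplet fluorescence (488 nm excitation, 500-530 nm channel) was read by laser-scanning cytometry and normalized to 20 uM Triacsin C.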
A general note: qHTS replaces the single test concentration by a dilution series.
With `COC1=CC(=O)C(O)=C/C1=C\C=C\c1ccccc1`, the max response is -29.1%.

On to `COC(=O)[C@H]1C(OC)[C@@H](OC(=O)c2cc(OC)c(OC)c(OC)c2)C[C@@H]2CN3CCc4c([nH]c5cc(OC)ccc45)[C@H]3C[C@H]21` (stereo not given in full), for which the max response worked out at 13.7%.

Turning to `CN1CCCC1CCO[C@@](C)(c1ccccc1)c1ccc(Cl)cc1` (stereo not given in full), the max response was -28.2%.

With `CC(=O)c1c(O)c(C)c(O)c2c1OC1=CC(=O)C(C(C)=O)C(=O)C12C` (stereo not given), the max response was 22.6%.

For `CC(CN(C)C)CN1c2ccccc2Sc2ccccc21` (stereo not given), the max response stood at 10.9%.

As for `CCC(C)C(=O)OC1CC(C)C=C2C=CC(C)C(CCC3CC(O)CC(=O)O3)C21` (stereo not given), the max response worked out at 5.38%.

For `O=C(CC(=O)c1ccccc1)c1ccccc1`, the max response is 4.72%.

Take `CC1=C(C(=O)O)N2C(=O)C(NC(=O)C(N)c3ccccc3)C2SC1` (stereo not given): the max response was 24.8%.

On to `CC1=C2C(=COC(C)C2C)C(=O)C(C(=O)O)=C1O` (stereo not given), for which the max response is 4.23%.

For `NCC1O[C@@H](O[C@H]2C(O)C(O[C@@H]3C(O[C@H]4OC(CO)C(O)C(O)C4N)C(N)CC(N)[C@H]3O)O[C@@H]2CO)C(N)C(O)C1O` (stereo not given in full), the max response was determined as 35.3%.

For `C#CCCCCCCCCCCCc1ccco1`, the max response was determined as 11.4%.

In the case of `CC(=O)OC1CC[C@@]2(C)C3CC(=O)[C@]4(C)C(C(C)=O)=CCC4C3CC[C@H]2C1` (stereo not given in full), the max response was -10%.

`CC(C)=CCCC(C)C1CC[C@@]2(C)C3=C(CC[C@@]12C)C1(C)CCC(O)C(C)(C)C1CC3` (stereo not given in full): the max response was found to be 15.7%.

Take `CN1CCCC1c1cccnc1` (stereo not given): the max response was found to be 23.7%.

On to `NCCCCC(NC(CCc1ccccc1)C(=O)O)C(=O)N1CCCC1C(=O)O` (stereo not given), for which the max response came out at 24.7%.

In the case of `CCC(C)(C)C(=O)OC1CC(C)C=C2C=CC(C)C(CCC3CC(O)CC(=O)O3)C21` (stereo not given), the max response is -4.92%.

For the compound `C#C[C@@]1(O)CCC2C3CCc4cc(O)ccc4C3CC[C@@]21C` (stereo not given in full), the max response amounted to 11.2%.

For the compound `COC(=O)CCC(C)C1CCC2C3C(O)C[C@@H]4CC(O)CC[C@@]4(C)C3CC(O)[C@]12C` (stereo not given in full), the max response was 3.42%.

As for `CC(C)c1ccc2c(c1)CCC1C(C)(C(N)=O)CCCC21C` (stereo not given), the max response is -18.2%.

Take `CC(=O)OCC1=C(C(=O)O)N2C(=O)C(NC(=O)Cc3cccs3)C2SC1` (stereo not given): the max response came out at 22%.

Take `CC1OC(OCC2OC(Oc3c(-c4ccc(O)c(O)c4)oc4cc(O)cc(O)c4c3=O)C(O)C(O)C2O)[C@@H](O)C(O)C1O` (stereo not given in full): the max response turned out to be 10.1%.

For the compound `CC1(C)OC2CC3C4CCC5=CC(=O)CCC5(C)C4(F)C(O)CC3(C)[C@]2(C(=O)CCl)O1` (stereo not given in full), the max response was 26.2%.

In another assay the target is Cytochrome P450 2D6 (Homo sapiens) (UniProt P10635). Kind of assay: Cytochrome P450 family 2 subfamily D member 6 (CYP2D6) small molecule antagonists: luciferase biochemical (cell-free) qHTS assay (AID 1645840). Also: nearly all actives have a fitted effect of over 55% in size. Also: potency is read from the fitted curve at half-maximal effect. To be noted: P450-Glo CYP2D6 enzyme, luciferin luminescence, 1 h; series mostly up to 57.4 µM. Summed up: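 P450-Glo luminescent screen: recombinant CYP2D6 enzyme–proluciferin substrate mix preincubated with compound 10 min at room temperature, then NADPH regeneration added for 1 h at room temperature. Detection reagent added for 20 min; luciferin light read as relative luminescence units.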
Chain of Cytochrome P450 2D6 (Homo sapiens) (P10635 whole entry, looked up): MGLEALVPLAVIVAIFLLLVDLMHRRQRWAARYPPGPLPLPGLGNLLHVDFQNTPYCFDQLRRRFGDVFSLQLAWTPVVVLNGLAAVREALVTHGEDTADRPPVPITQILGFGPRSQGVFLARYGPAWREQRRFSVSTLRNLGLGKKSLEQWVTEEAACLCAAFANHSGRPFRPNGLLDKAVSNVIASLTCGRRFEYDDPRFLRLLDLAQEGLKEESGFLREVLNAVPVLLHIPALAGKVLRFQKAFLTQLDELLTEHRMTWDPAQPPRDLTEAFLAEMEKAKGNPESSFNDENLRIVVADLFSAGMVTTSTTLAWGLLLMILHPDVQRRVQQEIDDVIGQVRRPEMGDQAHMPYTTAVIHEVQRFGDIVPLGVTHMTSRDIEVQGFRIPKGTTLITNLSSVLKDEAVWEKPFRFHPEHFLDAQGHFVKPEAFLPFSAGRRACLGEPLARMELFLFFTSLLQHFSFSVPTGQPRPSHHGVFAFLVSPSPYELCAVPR
Turning to `COc1ccc2cc(Br)ccc2c1`, the Potency entry was “inactive”.

Regarding `Cc1nc2c3ccccc3nc(NNC(=O)CCC(=O)N3CCN(c4ccccc4)CC3)n2n1`, the Potency entry was “inactive”.

Turning to `Cc1cc(C)cc(NC(=O)Cn2c(=O)n(-c3ccc(C)c(C)c3)c(=O)c3oc4ccccc4c32)c1`, the Potency is 0.425 µM (active).

Consider `O=C(Nc1cccc(Cl)c1)Nc1ccccc1OCc1cc(=O)n2ccccc2n1`, for which the Potency result is “inactive”.

Take `CC12CCC3(C)C(=CC(=O)[C@@H]4C5(C)CC[C@H](O[C@H]6O[C@H](C(=O)O)C(O)C(O)[C@H]6O[C@@H]6O[C@H](C(=O)O)C(O)C(O)C6O)C(C)(C)[C@@H]5CCC43C)[C@@H]1C[C@@](C)(C(=O)O)CC2` (stereo not given in full): the Potency result was “inactive”.

For `CCc1ccc(CN(Cc2ccco2)C(=O)COc2ccccc2Cl)cc1`, the Potency was 7.56 µM (active).

As for `CCCCC[C@H](O)CC[C@@H]1[C@H]2Cc3cccc(OCC(=O)O)c3C[C@H]2C[C@H]1O`, the Potency entry was “inactive”.

In the case of `Cn1c(=O)c2c(nc(CN3CCN(C(=O)C4CC4)CC3)n2Cc2cccc(F)c2)n(C)c1=O`, the Potency result was “inactive”.

In the case of `CC(O)CNC(=O)C(=O)Nc1c2c(nn1-c1ccc(Cl)cc1)CSC2` (stereo not given), the Potency result is “inactive”.

Take `Cn1c(=O)c2c(nc(CN3CCN(C(=O)C4CC4)CC3)n2Cc2ccccc2Cl)n(C)c1=O`: the Potency entry is “inactive”.

For the compound `Cc1cccn2c(=O)c(/C=C(\C#N)c3nc4ccccc4s3)c(Oc3ccc(F)cc3)nc12`, the Potency entry is “inactive”.

On to `Cc1nc2c3ccccc3nc(NNC(=O)CCC(=O)N3CCN(c4ccccc4F)CC3)n2n1`, for which the Potency result is “inactive”.

In the case of `O=C(O)c1cc(O)c2c(O)c3c(O[C@@H]4O[C@H](CO)[C@@H](O)[C@H](O)[C@H]4O)cccc3c(-c3c4cc(C(=O)O)cc(O)c4c(O)c4c(O[C@@H]5O[C@H](CO)[C@@H](O)[C@H](O)[C@H]5O)cccc34)c2c1`, the Potency was 15.1 µM (active).

For `CC1(C#N)CCN(c2c(C(=O)N3CCN(S(C)(=O)=O)CC3)cnc3cc(F)c(F)cc23)CC1`, the Potency entry is “inactive”.

`COc1ccc(-c2nc3n(n2)C(c2ccc(OC)c(OC)c2)C(C(=O)Nc2cccnc2)=C(C)N3)cc1` (stereo not given): the Potency result is “inactive”.

For the compound `CCCCC1CCC(CCCC(C)CCC(=O)O)CC1` (stereo not given), the Potency result is “inactive”.

On to `NCCOCCOCCOCCOCCN1CCN(C(c2ccc(Cl)cc2)c2ccc(Cl)cc2)CC1`, for which the Potency was 6.74 µM (active).

In the case of `CCc1ccc(C(=O)c2cn(CC(=O)Nc3ccc(OC)c(OC)c3)c3ccc(C)cc3c2=O)cc1`, the Potency entry is “inactive”.

For the origin of these results see PubChem BioAssay (NCATS).
